# Measured values: the supplement of paper PMC6555819
# Legend:
# Test in all cases: PBM binding z-score (relative to random genomic background probes); higher = stronger binding; sequences stand for … in GC…GCGATTGACAGCGTAGAATGAAGG
# [1] = tested on: PPARg:RXRa DBDmut IVT, anti-RXR (DBD mutation: RXRa K156A/R161A, NR concentration 270 nM, RXRa partner concentration 90 nM)
# In short: (§1)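 Scanned fluorescence from custom Agilent 4×180K protein-binding microarrays was regression-normalized. Binding z-scores use random background probes as reference. Ligand-free nuclear receptor dimers were incubated on the arrays for 1 h and detected with antibodies against each partner (one per run).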
# [2] = tested on: PPARg:RXRa IVT, anti-PPARg (NR concentration 270 nM, RXRa partner concentration 90 nM)
# In short: as §1
# [3] = tested on: PPARg DBDmut:RXRa IVT, anti-PPARg (DBD mutation: PPARg1 K132A/R137A, NR concentration 270 nM, RXRa partner concentration 90 nM)
# In short: as §1
# [4] = tested on: PPARg DBDmut IVT, anti-PPARg (DBD mutation: PPARg1 K132A/R137A, NR concentration 270 nM)
# In short: as §1
# [5] = tested on: PPARg homodimer (NR concentration 180 nM)
# In short: as §1
# [6] = tested on: PXR:RXRa (NR concentration 270 nM, RXRa partner concentration 90 nM)
# In short: as §1
# [7] = tested on: PXR homodimer (NR concentration 270 nM)
# In short: as §1
# [8] = tested on: RARa:RXR (NR concentration 270 nM, RXRa partner concentration 90 nM)
# In short: as §1
# [9] = tested on: RARa homodimer (NR concentration 270 nM)
# In short: as §1
# [10] = tested on: RARb:RXRa (NR concentration 270 nM, RXRa partner concentration 90 nM)
# In short: as §1
# [11] = tested on: RARb homodimer (NR concentration 270 nM)
# In short: as §1
# [12] = tested on: RARg:RXRa (NR concentration 270 nM, RXRa partner concentration 90 nM)
# In short: as §1
# [13] = tested on: RARg homodimer (NR concentration 270 nM)
# In short: as §1
# [14] = tested on: RXRa DBDmut IVT, anti-RXR (DBD mutation: RXRa K156A/R161A, NR concentration 90 nM)
# In short: as §1
# [15] = tested on: RXRa homodimer (NR concentration 180 nM)
# In short: as §1
# [16] = tested on: THRa:RXRa (NR concentration 90 nM, RXRa partner concentration 90 nM)
# In short: as §1
# [17] = tested on: THRa homodimer (NR concentration 90 nM)
# In short: as §1
# [18] = tested on: VDR homodimer (NR concentration 270 nM)
# In short: as §1
Sequence,PBM binding z-score [1],PBM binding z-score [2],PBM binding z-score [3],PBM binding z-score [4],PBM binding z-score [5],PBM binding z-score [6],PBM binding z-score [7],PBM binding z-score [8],PBM binding z-score [9],PBM binding z-score [10],PBM binding z-score [11],PBM binding z-score [12],PBM binding z-score [13],PBM binding z-score [14],PBM binding z-score [15],PBM binding z-score [16],PBM binding z-score [17],PBM binding z-score [18]
GCGACTGGGGCAAAGCAGGTAACCATAAGGTTGG,4.21,3.7,-0.574,-0.498,-0.0633,-0.292,-0.741,0.385,-0.971,0.691,0.207,0.0978,0.448,-0.914,0.117,2.89,-0.129,-0.329
TCTCGTAGATCAGCAGGTTAAGAAAGCTGGCCAA,1.33,-0.478,-0.653,-0.513,-0.593,-0.00394,-0.361,0.521,-0.998,-0.0596,-0.209,-0.0899,-0.67,0.451,0.405,0.0434,-0.546,-0.597
TCATATAGGTAAACAGGTCAAAGTCCGTAAGTTA,5.17,5.48,3.64,1.86,2.44,2.77,0.953,3.52,1.47,2.8,2.99,3.2,2.4,1.54,3.59,2.27,0.804,1.93
AGTCAAAGTTCATCTACGTAACGTAAGATATGCT,0.41,2.74,1.46,1.88,2.94,4.96,4.87,3.51,1.69,4.85,3.64,5.4,6,4.59,4.55,1.88,-0.445,4.34
CCTGCTAGGTCAATGGTCAGCTACAGCAGCTCGC,4.55,3.95,-0.354,-0.419,1.53,1.04,-0.299,1.64,-0.404,3.58,2.95,3.82,4.13,1.74,2.49,2.19,1,0.15
CAAACTCGGTCACAGAGGTCAAAGTCCGTGCGTA,5.32,6.01,1.83,1.84,5.93,6.25,8.31,6.39,2.88,4.75,5.29,6.57,6.96,2.49,6.63,4.04,1.73,5.74
ACTATTAGTTCAGACGAGGGCAACCGATAGGTTG,0.264,0.891,0.625,0.802,0.783,3.92,2.04,0.878,0.72,2.1,2.05,1.74,1.88,2.26,0.943,4.09,0.384,2.44
CGCCAAAGTTCAAGGTAACGTAACAGAAAGCAGC,0.89,1.7,0.701,0.562,1.95,4.18,2.34,3.4,1.12,5.28,4.05,5.2,5.94,4.68,4.57,2.96,1.28,3.03
TCATATTGGTAAACAGGTGAAAGTCCGTAAGTTA,2.2,1.5,0.411,1.32,1.25,1.03,0.511,1.35,1.38,0.73,0.882,0.412,0.0109,1.5,0.951,0.634,0.5,0.487
GCATATAGGTAATACAAGGAGAAAGTCCGATTGT,3.9,2.35,0.451,1,-0.266,-0.205,0.00189,0.277,0.43,-0.406,-0.449,0.152,0.156,0.562,-0.0159,1.9,-0.606,-0.234
GGAACGAGGGCAAAGTTGATAGAATCTGTCGACG,4.01,4.36,0.353,-0.207,0.397,1.25,0.121,1.74,-0.438,2.32,1.19,2.18,1.77,2.54,2.06,1.39,-0.286,1.42
GCTCGGAGGACAATGTCAGAGCTTTGTCCGTAGA,-0.596,-0.513,-1.4,-0.198,-1.02,-0.494,-0.648,-0.772,-1.31,0.788,0.0448,-0.133,0.0822,0.18,-0.593,0.348,-0.612,-0.447
GCTAGTTGGTCAGTGAAAGGTCACACACCGGTCG,1.21,2.97,0.254,0.307,3.99,5.13,1.02,5.89,1.88,4.27,4.96,5.66,4.94,0.305,5.62,3.42,1.71,1.73
ACAGACAGGTGATGAAAGTAACTCAGGCTATCAT,-0.123,0.107,0.648,-0.00926,-0.948,-0.313,0.153,-0.63,-0.762,0.0648,-0.49,0.123,0.169,-0.387,0.297,-0.0258,-0.579,-0.942
ACAGACAGGAGAGTGAAGGTAACTCAGCTGGACG,-0.0669,0.0769,0.725,0.294,0.433,0.0985,0.114,0.228,0.297,0.198,0.0737,0.0775,0.235,-0.483,0.0394,0.195,0.113,-0.235
